Bioassay records deposited in PubChem BioAssay by National Center for Advancing Translational Sciences (NCATS).
Vaccinia mCherry: qHTS for Stage-Specific Inhibitors of Vaccinia Orthopoxvirus: mCherry Reporter Primary qHTS. AID 720579, 2013. Vaccinia virus mCherry reporter infection, fluorescence. hit rate 0.63% among 310,000. Potency, µM (titrated, usually from 36.5 µM), for inactives: top-dose activity change, negative = inhibition, most hits filed as inhibitors; calls by dose curve; tested in A549 cells; further: potency means the concentration at half of the fitted maximal effect; nearly all actives have a fitted effect of over 35% in size
HCV inhibitor: qHTS Assay for Inhibitors of Hepatitis C Virus (HCV) | Huh7.5.1 HCVcc-Cre infection, luciferase reporter, 44 h | Potency, µM (top dose mostly 41.8 µM), for the others: at the highest dose activity change, negative = inhibition, most hits filed as inhibitors | hit rate 3.4% among 340,000 | AID 651820, 2012; active means well fitted inhibition curve with a large enough effect; inconclusive means small, poorly fitted or top-dose-only effect, or another doubt; inactive means no such curve, though single readings can be large or run the other way; further: potency means the concentration at half of the fitted maximal effect
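Seed cells (1,000/well) for 4 h; treat with compound and infect with HCVcc-Cre, moi about 0.5. Incubate 44 h, then detect luciferase activity.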
Vaccinia Venus: qHTS for Stage-Specific Inhibitors of Vaccinia Orthopoxvirus: Venus Reporter Primary qHTS. Vaccinia virus Venus reporter expression, fluorescence. Potency, µM (titrated, usually from 36.5 µM), for inactives: at the top dose activity change, negative = inhibition, most hits filed as inhibitors. hit rate 0.46% among 330,000. AID 720580, 2013; calls by dose curve; tested in A549 cells; further: potency means the concentration at half of the fitted maximal effect; nearly all actives have a fitted effect of over 30% in size
FMDV inh: High Throughput Screening for Foot and Mouth Disease Virus Antivirals | AID 1159524, 2015 | Potency, µM (doses to about 57.9 µM), without a hit: top-dose activity change, negative = inhibition, hits mostly inhibitors | hit rate 1.2% among 410,000 | FMDV antiviral cell-based qHTS; calls by dose curve; tested in HEK293T cells; further: read-out not given here; potency means the concentration at half of the fitted maximal effect; nearly all actives have a fitted effect of over 45% in size
HCMV inh: qHTS Assay for inhibitors of the human cytomegalovirus (HCMV) | HFF cells, HCMV-luciferase reporter, 72 h; active compounds read low | activity change, negative = inhibition, % at 57.5 µM | hit rate 4.5% among 410,000; in the data active means activity change below about -60%; inconclusive means no clear call, values can overlap the other calls; inactive means above about -39%
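Inhibition of viral replication was scored as loss of reporter luminescence in HFFs infected with HCMV-luciferase (MOI 1 PFU/cell) for 72 h; compounds tested at 2 doses, normalized to buffer and Salinomycin controls.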
* marks the source's active call; other numbers are inactive results; i = inactive; ? = inconclusive; nt = no result given; + = active, no number; ! = a repeat was not active; [ ] = dose if it differs, or a comment. This is a sample that favours compounds with a hit; in the whole collection about 7.3% have one here. On the % scale 0 is the no-effect control and ±100 the full control effect.

SMILES	Vaccinia mCherry	HCV inhibitor	Vaccinia Venus	FMDV inh	HCMV inh
CC1CCCCC1NC(=O)c1cccc(NC2=NC3CS(=O)(=O)CC3S2)c1 (configuration not stated)	i	5%	-15%	-9%	80
CC(=O)Nc1ccc(NC(=O)C2CC(=O)N(Cc3ccccc3)C2)cc1 (configuration not stated)	i	0%	-10%	3%	136
CC(=O)O[C@@H](C[C@@H](C)C1=C2C[C@H](O)C3[C@@]4(C)CCC(=O)C(C)(C)C4CC[C@]3(C)[C@@]2(C)CC1)[C@H]1OC1(C)C (some centres not stated)	-9%	?	?	?	-31
O=Cc1c[nH]c2ccc(S(=O)(=O)N3CCCCC3)cc12	-26%	nt	-13%	11%	42
O=C(CCNS(=O)(=O)c1ccccc1)NCCCSc1ccccc1	-6%	-27%	-18%	-7%	-4
COc1ccccc1CN(Cc1cc2cc(C)ccc2[nH]c1=O)Cc1nnnn1Cc1ccco1	nt	13µM*	?	?	-4
O=C1NC(=S)NC(=O)C1=Cc1ccc(Br)s1	nt	?	nt	?	-100*
CCN(CCNC(=O)C1CCN(Cc2nc(-c3cccc(Cl)c3)oc2C)CC1)c1ccccc1	14µM*	?	11µM*	40µM*	84
c1ccc(C(c2ccccc2)N2CC[C@@]3(CCCNC3)C2)cc1	nt	nt	nt	-4%	nt
CS(=O)(=O)c1cc(C(=O)O)cc(NCc2ccccc2)c1Oc1ccccc1	-25%	nt	-14%	-24%	-21
CCOc1cc(/C=C2\CN(C)C/C(=C\c3ccc(O)c(OCC)c3)C2=O)ccc1O	?	22µM*	?	18µM*	-100*
COc1ccc(-n2nc3c(N4CCC(C(=O)N5CCCCCC5)CC4)nnc(C)c3c2C)cc1	nt	11µM*	nt	?	-33
Cc1ccc(NC(=O)c2cc3nc(-c4ccc5c(c4)OCO5)cc(C(F)(F)F)n3n2)cc1Cl	1%	nt	1%	-17%	16
COc1ccccc1N1CCN(C(=O)c2ccc3nc(-c4ccco4)c(-c4ccco4)nc3c2)CC1	11µM*	11µM*!	?	?	-8
Nc1nonc1-n1nnc(C(=O)N/N=C/c2cccc(Cl)c2)c1-c1ccc2c(c1)OCO2	i	-4%	-9%	-15%	+
COc1cc2c(cc1OC)C(c1oc(-c3ccc(-c4cc(Cl)ccc4Cl)o3)cc1C)=NCC2	-14%	nt	-14%	nt	nt
COc1cccc(-c2nn3c(=O)cc(CN4CCN(S(=O)(=O)c5ccc(C)cc5)CC4)nc3s2)c1	-2%	nt	-6%	-6%	18
CC1=NN(C(N)=S)C(=O)C1N=Nc1ccc(Cl)cc1Cl (configuration not stated)	nt	0%	nt	10%	130
Cc1cc(C)cc(OCCSc2nc3ccc(NC(=O)c4cccs4)cc3s2)c1	-6%	nt	-2%	-8%	-22
CCCCCCCn1ccc(=N)cc1	nt	0.56µM*	?	?	-91*
CCCn1c(=O)c2sccc2n2c(CCCC(=O)NC3CCC(C)CC3)nnc12 (configuration not stated)	-7%	nt	-13%	2%	-17
CN1C(=O)C2(c3ccccc31)N(C)CC(c1ccccn1)C21SC(=S)N(Cc2ccco2)C1=O (configuration not stated)	-21%	?	-19%	?	?
COc1ccc2c(c1)-c1c(ssc1=S)C(C)(C)N2C(=O)CSC1=NCCS1	nt	10µM*	nt	?	-80*
Cc1ccc(C2c3[nH]c4ccccc4c3CCN2C(=O)CSc2ccccc2)cc1 (configuration not stated)	-9%	nt	-7%	-5%	-30
Cc1ccc(C(=O)N2CCN(c3ncnc4c3cnn4-c3ccccc3)CC2)cc1	nt	nt	nt	nt	-77*
SMILES	Vaccinia mCherry	HCV inhibitor	Vaccinia Venus	FMDV inh	HCMV inh
COc1ccc(S(=O)(=O)NCCS(=O)(=O)N2CCN(c3ccccc3)CC2)cc1OC	0%	nt	-10%	14%	?
CC(=O)c1c(C)oc2ccc(N(C(C)=O)S(=O)(=O)c3cccc4cccnc34)cc12	?	?	?	?	-79*
O=C(Nc1ccc2c(c1)CCCN2C(=O)c1cccs1)c1c(F)cccc1Cl	nt	?	nt	?	-79*
CCC(=O)Nc1cc(C(C)(C)C)ccc1C(C)=O	-14%	10µM*	-6%	-8%	-10
O=C(/C=C/Nc1ccc(F)cc1)c1cccs1	i	4%	-9%	13µM*	17
Cc1[nH]n(-c2ccccc2)c(=O)c1/C=N/NC(=O)COc1ccccc1[N+](=O)[O-]	nt	?	nt	-1%	-16
Cc1noc(C)c1COc1ccccc1C(=O)NC(C)c1ccc(F)cc1 (configuration not stated)	-4%	21%	-20%	-14%	34
CCOc1ccc(NS(=O)(=O)c2ccc(NC(=S)NC(=O)CC(C)C)cc2)cc1	nt	11µM*	?	20%	-1
CCC(=O)NCc1csc(-c2cccs2)n1	-13%	15%	-15%	45%	-70*
CC(=O)N[C@H](Cc1c[nH]c2ccccc12)C(N)=O	i	nt	-10%	-7%	nt
CC(C)(C)C(=O)Nc1nc2cc3c(cc2s1)OCO3	nt	?	nt	0%	-73*
O=S(=O)(c1ccccc1)c1ncc(C(F)(F)F)cc1Cl	-8%	?	-10%	11µM*	-30
O=C1/C(=C/c2ccc([N+](=O)[O-])cc2)Oc2cc(O)ccc21	-19%	-26%	-9%	21%	-89*
CCOc1ccc(C2C(C(=O)Nc3ccccc3)=C(C)Nc3nc(-c4ccccc4)nn32)cc1OC (configuration not stated)	-18%	nt	-12%	11%	-20
Cc1ccc(C(=O)NC(=S)NNC(=O)c2ccccc2O)cc1	-10%	?	-5%	9%	-81*
CCCCNC(=O)N1CCN(c2ccnc3cc(Cl)ccc23)CC1	-18%	-3%	-22%	32µM*	nt
CCCc1nnc(SCC(=O)NC2CC2)n1C	3%	7%	-8%	-25%	-20
COc1ccc(Cc2nc3ccc(C(=O)N4CCCC4)cc3o2)cc1OC	-8%	?	-13%	?	0
CCNC(=O)N1CCN(CCCC(c2ccc(F)cc2)c2ccc(F)cc2)CC1	i	?	-22%	?	-79*
CC(=O)N1c2ccc(S(=O)(=O)N3CCC(C(=O)N4CCN(c5cccc(C(F)(F)F)c5)CC4)CC3)cc2CC1C (configuration not stated)	nt	-6%	nt	?	-66*
Cc1cc(Cl)ccc1NC(=O)CN(c1ccccc1Br)S(C)(=O)=O	0%	nt	-3%	-4%	2
Cc1ccc(S(=O)(=O)N2C[C@@H]3CCCC[C@@H]3[C@@H](C)[C@H]2c2cn(Cc3ccccc3)c3ncccc23)cc1	?	?	?	-25%	-86*
